# Screening data as filed in PubChem BioAssay.
# A selection: hits, their analogues and other compounds. The true share with any hit is near 2.9%.
# PLC-gamma1 inh: blocks human PLC-gamma1 enzyme activity | P19174 | purified PLC-gamma1, fluorogenic substrate, fluorescence | inhibition, % at 12.2 µM | hit rate 0.84% among 370,000 | AID 720700; in the data active means inhibition above about 9.5%
# Target sequence (P19174 whole entry, looked up): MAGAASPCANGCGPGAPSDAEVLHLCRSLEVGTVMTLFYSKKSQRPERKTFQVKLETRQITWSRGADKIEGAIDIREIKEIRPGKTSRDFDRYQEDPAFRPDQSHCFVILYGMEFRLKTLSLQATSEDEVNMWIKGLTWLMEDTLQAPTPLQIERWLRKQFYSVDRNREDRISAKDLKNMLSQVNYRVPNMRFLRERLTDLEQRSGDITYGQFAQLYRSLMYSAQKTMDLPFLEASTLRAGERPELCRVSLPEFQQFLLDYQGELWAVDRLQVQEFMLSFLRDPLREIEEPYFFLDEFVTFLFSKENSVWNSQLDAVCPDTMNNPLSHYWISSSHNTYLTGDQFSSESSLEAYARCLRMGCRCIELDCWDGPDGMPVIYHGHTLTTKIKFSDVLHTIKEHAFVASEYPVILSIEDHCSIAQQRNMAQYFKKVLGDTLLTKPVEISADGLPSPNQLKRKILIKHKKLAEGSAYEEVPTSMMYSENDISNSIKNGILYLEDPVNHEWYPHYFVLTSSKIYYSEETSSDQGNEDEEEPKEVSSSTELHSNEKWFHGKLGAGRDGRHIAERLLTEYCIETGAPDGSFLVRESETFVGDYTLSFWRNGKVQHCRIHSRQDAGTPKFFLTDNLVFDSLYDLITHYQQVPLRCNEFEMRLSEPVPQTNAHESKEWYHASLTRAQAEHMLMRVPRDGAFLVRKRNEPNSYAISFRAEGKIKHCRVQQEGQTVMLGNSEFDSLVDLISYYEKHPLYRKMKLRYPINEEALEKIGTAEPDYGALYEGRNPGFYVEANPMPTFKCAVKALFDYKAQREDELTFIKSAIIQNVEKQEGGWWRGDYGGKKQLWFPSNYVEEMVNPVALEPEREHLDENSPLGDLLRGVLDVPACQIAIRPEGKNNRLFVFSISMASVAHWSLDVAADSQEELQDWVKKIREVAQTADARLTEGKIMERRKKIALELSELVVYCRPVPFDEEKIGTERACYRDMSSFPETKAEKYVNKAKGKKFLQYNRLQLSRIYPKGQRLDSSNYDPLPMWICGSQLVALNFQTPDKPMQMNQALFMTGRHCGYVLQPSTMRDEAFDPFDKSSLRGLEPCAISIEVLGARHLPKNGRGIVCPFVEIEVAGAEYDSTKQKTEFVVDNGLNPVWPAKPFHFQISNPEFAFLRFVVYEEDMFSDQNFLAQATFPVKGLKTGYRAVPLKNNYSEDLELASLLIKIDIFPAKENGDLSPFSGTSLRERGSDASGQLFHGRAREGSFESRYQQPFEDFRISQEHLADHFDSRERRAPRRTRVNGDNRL
# ADAM17 inh: inhibitors of human ADAM17 | P78536 | recombinant ADAM17, EDANS/DABCYL FRET peptide cleavage | inhibition, % at 6.95 µM | hit rate 0.83% among 370,000 | AID 720648;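 active means inhibition above the mean of compounds lying between control limits plus 3 SD, set per campaign, cut at about 8.5% in these data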;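 further: 0% = DMSO-only wells as the low control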
# KLK7 zymogen act: proKLK7 (human) activation, primary screen; purified proKLK7, EDANS-DABCYL substrate fluorescence; 100% is mature enzyme control, 0% vehicle; activation, % at 7 µM; hit rate 0.9% among 370,000; AID 652039;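 active means activation above the mean of all tested compounds plus 3 SD, computed per campaign excluding outliers beyond control limits, cut at about 13% in these data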
# ADAM10 inh: inhibits human ADAM10; O14672; recombinant ADAM10, EDANS/DABCYL FRET peptide cleavage, 3 h; inhibition, % at 7 µM; hit rate 0.62% among 370,000; AID 720582;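 active means inhibition above a per-campaign cutoff equal to the mean of compounds falling between control-based bounds plus 3 SD, cut at about 20% in these data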;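 further: 0% = DMSO wells while the 100% control is not disclosed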
# PLC-beta3 inh: blocks human PLC-beta3 enzyme activity. Purified PLC-beta3, fluorogenic substrate, fluorescence. Q01970. inhibition, % at 12.2 µM. hit rate 0.18% among 370,000. AID 720704; in the data active means inhibition above about 11%;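 further: 0% = median of compound wells on plate and 100% = full blocker control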
# KLK7 act conf: confirmation of human kallikrein-7 zymogen activators; shares compounds with KLK7 zymogen act; purified proKLK7, EDANS-DABCYL substrate fluorescence; scaled: vehicle 0, mature enzyme 100; activation, % at 7 µM; hit rate 68% among 3,200;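 active means activation, as change over the incubation, above the mean of all tested compounds plus 3 SD, cut at about 13% in these data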
# EDANS-DABCYL int: counter-screen for kallikrein-7 activators: EDANS-DABCYL optical interference | activation, % at 7 µM | hit rate 80% among 3,200 | AID 686952 | shares compounds with KLK7 zymogen act | EDANS-DABCYL substrate fluorescence interference, no enzyme, 4 h; solvent 0%, active enzyme control 100%;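 active means activation above the all-compound mean plus 3 SD, ignoring values outside control-based bounds, cut at about 4.8% in these data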;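 further: value is the 4 h activation minus the activation read at time zero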
# K7 EDANS ctr: EDANS fluorescence interference in dose response, no enzyme. EDANS-DABCYL peptide fluorescence interference. EC50, µM. hit rate 20% among 250. AID 720493. shares compounds with KLK7 zymogen act;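 active means compounds that raise the fluorescence signal in this interference counterscreen, with EC50 at or below 10 µM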;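 further: intact quenched peptide substrate alone read at 355 nm excitation and 520 nm emission; signal is fluorescence gain from T0 to T4 after four hours at room temperature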
# * = called active by the depositor; i = inactive; . = no result given.
SMILES,PLC-gamma1 inh,ADAM17 inh,KLK7 zymogen act,ADAM10 inh,PLC-beta3 inh,KLK7 act conf,EDANS-DABCYL int,others
O=C(Nc1ccccc1N1CCOCC1)c1ccc(Cl)c(S(=O)(=O)N2CCCC2)c1,2,1,0,-10,-11,.,.,
CNc1c(C(=O)O)ccc2c1C(=O)c1ccccc1C2=O,-1,-4,0,-13,0,.,.,
COc1ccc(-c2ccnc3c(C#N)cnn23)cc1,i,i,60*,i,i,69*,85*,
Cc1cc(C(=O)NC(=S)Nc2cccc(NC(=O)C(C)C)c2)ccc1[N+](=O)[O-],3,0,0,3,-1,.,.,
CCOC(=O)Nc1ccc2c(COC(=O)CNS(=O)(=O)c3ccc(NC(C)=O)cc3)cc(=O)oc2c1,-221,-432,98*,i,-260,127*,106*,
COc1cc(/C=C2/NC(=O)N(CC(=O)Nc3cccc(C)c3)C2=O)ccc1OCC(N)=O,-24,-9,146*,-26,-31,50*,54*,
Cc1ccc(NC(=O)[C@@H]2CCCN2S(=O)(=O)c2cccc3cccnc23)c(C)c1,6,0,.,1,5,.,.,
O=C(O)CC(c1ccccc1)n1cccc1 (stereo not drawn),-2,-7,0,-8,-1,.,.,
CC(C)[C@@H]1Cc2[nH]c(=O)[nH]c(=O)c2[C@H](C)O1,2,-5,0,1,2,.,.,
N=c1c(C(=O)NCC2CCCO2)cc2c(=O)n3ccccc3nc2n1Cc1ccc(F)cc1 (stereo not drawn),-138,-296,7,i,-212,.,.,
COc1ccc(NC(=O)N2CCC(N(C)CCC(C)C)CC2)cc1OC,-1,0,0,0,5,.,.,
COc1ccc(NC(=O)OCCN2CCCC23CCC(c2ccccc2)CC3)cc1 (stereo not drawn),3,0,.,6,4,.,.,
CC1(C)CC(=O)N(CC(=O)N2CCN(Cc3ccc4c(c3)OCO4)CC2)c2ccccc2S1(=O)=O,0,-3,1,-1,-1,.,.,
Cc1ccccc1CS(=O)(=O)Cc1ccc(C(=O)Nc2ccccc2C)o1,1,-2,0,4,1,.,.,
CCCCC1C(C#N)=C(C)NC2=C1C(=O)CC(C)(C)C2 (stereo not drawn),i,-374,41*,i,i,22*,25*,
CCCCCCCCN1C(=O)[C@@H](CC(=O)N2CCC(c3ccccc3)CC2)C[C@@]2(C(=O)OC)C1=C[C@H](COCc1ccccc1)O[C@@H]2C,5,0,0,8,1,.,.,
C[C@@H]1C[C@H](O)CCCCCC(=O)Cc2cc(O)cc(O)c2C(=O)O1,1,-1,0,-7,2,.,.,
COc1ccc(-n2nc(N)c(C(N)=O)n2)cc1,i,i,26*,i,i,23*,21*,
CCOC(=O)Cc1c(C)nc2c(-c3ccc(Cl)cc3)c[nH]n2c1=O,-104,-100,-28,-302,-131,.,.,
CCCCN(CC)CCNC(=O)c1cc2c(=O)n(C)c3ccccc3c2s1,-259,-445,19*,i,-305,1,-2,
CCOc1c2ccc(C(=O)NCCc3ccc(C)cc3)cc2nn1CC,-375,-223,-8,i,i,.,.,
CCOC(=O)c1sc(NC(=O)C(C)Sc2nc(N)cc(=O)[nH]2)nc1C (stereo not drawn),-1,-3,0,-4,-3,.,.,
C=CCN(C(=O)[C@@H](CCCC)[C@@H](O)c1ccc(C(C)=O)cc1)c1ccccc1,0,0,1,3,1,.,.,
CSc1nc(N2CCOCC2)nc2ccc(C)cc12,-376,-279,35*,i,-465,-31,-43,
COc1ccc2c(c1)c1ncn(CCCN3CCOCC3)c(=O)c1n2C,-258,i,15*,i,-392,11,20*,
SMILES,PLC-gamma1 inh,ADAM17 inh,KLK7 zymogen act,ADAM10 inh,PLC-beta3 inh,KLK7 act conf,EDANS-DABCYL int,others
c1ccc(CCNc2ccnc3cc4ccccc4cc23)cc1,i,-385,32*,i,i,-36,-52,
Cc1ccccc1/C=N/Nc1nc2ccccc2[nH]1,-13,-4,1,-7,-16,.,.,
COCCCn1c(C(=O)NCCN2CCOCC2)cc2c(=O)n3ccccc3nc21,i,i,83*,i,i,72*,75*,
Nc1nc2c(C(=O)N3CCCC3)nnn2c2ccccc12,-324,-285,19*,i,-443,22*,20*,
O=c1c2ccccc2oc2ccc(NCCCN3CCOCC3)cc12,-44,0,0,-13,-60,.,.,
CN1CCN(C(=O)c2cc3nc(-c4ccco4)cc(C(F)(F)F)n3n2)CC1,i,-146,30*,-440,i,17*,11*,K7 EDANS ctr=>70
Cc1c(C)c2ccc(OCC(=O)NCCCn3ccnc3)c(C)c2oc1=O,-19,-64,0,-200,-36,.,.,
CC(=O)Nc1c(-c2ccccc2)nc2ncccn12,i,-287,22*,i,i,60*,57*,
COc1cc2sc3cc(NCC[C@@H]4CCCN4C)ccc3c(=O)c2cc1OC,-474,-284,21*,i,i,-68,-65,
O=C(Nc1c(-c2ccccc2)nc2ncccn12)c1ccccc1,-216,-68,13*,-238,-306,60*,14*,K7 EDANS ctr=i
Cc1cccc(C2Nc3ccccc3C(=O)N2c2ccc(F)cc2)n1 (stereo not drawn),-434,-277,28*,i,i,23*,21*,
CCCC(c1nnnn1C(C)(C)CC)N(Cc1ccco1)Cc1cc2ccc(OC)cc2[nH]c1=O (stereo not drawn),-392,-185,19*,i,-451,-2,-1,
CCN(CC)C(=O)COC(=O)c1cc(-c2ccco2)nc2ccccc12,i,-217,74*,i,i,20*,17*,K7 EDANS ctr=i
O=C1NC(C2CC3C=CC2C3)Nc2ccccc21 (stereo not drawn),-400,-276,24*,i,-484,25*,21*,K7 EDANS ctr=>69
COc1cc(S(=O)(=O)NCc2ccccn2)ccc1Cl,6,2,0,9,2,.,.,
CCCOc1ccc(-c2c(C(=O)N/N=C(\C)c3ccncc3)nnn2-c2nonc2N)cc1,-3,-4,-1,4,-14,.,.,
COc1ccc(-c2cc(C(=O)Oc3ccc([N+](=O)[O-])cc3)c3ccccc3n2)cc1,i,i,33*,i,i,64*,71*,
COCC(=O)Nc1nc(-c2ccc([N+](=O)[O-])cc2)cs1,1,1,109*,-3,4,-2,-2,
O=C(N/N=C/c1ccc(F)cc1)c1ccccc1,-1,1,-1,2,2,.,.,
COc1ccc(OC)c(/C=C/C(=O)OCC(=O)NCc2ccco2)c1,i,-41,23*,-130,i,17*,14*,K7 EDANS ctr=>70
